PubChem BioAssay
Results filed as inconclusive are left out. Calls of active or inactive are those of the source.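 The calls were made as follows, unless noted: active = RAM network inhibition above 8.4% in each of two replicates, 3 SD over the compound average; inconclusive = above 8.4% inhibition in only one replicate; inactive = 8.4% inhibition or less in each replicate.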

What was measured:
[1] = OD615 S. cerevisiae growth inhibition, permissive medium, pilot counter-assay, permissive growth control for S. cerevisiae lifespan shortening project (AID 705;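 active = growth inhibition above 25% in both replicates, a cutoff set 3 SD above the mean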); conditions: OD615, 24 h, at 10 µM, stronger effect = higher value
[2] = Restrictive medium S. cerevisiae growth inhibition, OD615, pilot screen of yeast lifespan reduction project, restrictive growth control (AID 706;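 active = growth inhibition above a set limit, 3 SD over mean compound inhibition, in both replicates, cut at about 43% in these data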;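 also: modified DeaD lifespan yeast strain shifted to restrictive glucose medium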); conditions: OD615, 48 h, at 10 µM, stronger effect = higher value
[3] = viability gain of MRP-1-high H69AR cells under doxorubicin, pilot screen, MRP-1 activator project, CellTiter-Glo, duplicate (AID 807;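 active = viability increase at or above a cutoff of the median across tested compounds plus 3 SD, cut at about 8.5% in these data, passing the limit was not always enough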;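 also: compound pretreatment 18-22 h then 72 h combined with doxorubicin; 0% = doxorubicin alone and 100% = vehicle without doxorubicin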); conditions: H69AR viability with doxorubicin, CellTiter-Glo luminescence; at 10 µM; stronger effect = higher value
[4] = growth suppression of beta-catenin knockout HCT116, pilot screen, human colon tumor cells (AID 823;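 active = cell viability at or below a set limit in both duplicate runs, the limit being the all-compound median minus 4 SD, cut at about 23% in these data, passing the limit was not always enough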;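 also: 0% = wells killed by 20 µM Hyamine and 100% = untreated DMSO cell wells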); conditions: CellTiter-Glo, 60 h, at 10 µM, stronger effect = lower value
[5] = growth suppression of PTEN-deleted HCT116, pilot screen, cell-based, HCT116 clonal line, CellTiter-Glo (AID 824;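 active = viability at or below 27.92% in each of two runs, the all-compound median minus 4 SD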;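 also: 0% = 20 µM Hyamine control and 100% = vehicle cell control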); conditions: 60 h, at 10 µM, stronger effect = lower value
[6] = RAM signaling pathway blockade in yeast – S. cerevisiae, Pdr1DBD-CYC8 efflux-inhibited sensitized strain, primary screen (AID 1298);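 also: 0% = DMSO untreated cells without growth and 100% = 10 µM 1-NA-PP1 full growth; higher means more yeast growth rescued from 5-FOA killing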; conditions: S. cerevisiae cbk1-as DSE1-URA3 strain, 5-FOA growth OD615, 2 d; at 50 µM; stronger effect = higher value
[7] = target: Pantothenate synthetase (Mycobacterium tuberculosis (strain ATCC 25618 / H37Rv)) (UniProt P9WIL5); assay: Recombinant Mtb pantothenate synthetase (PanC) inhibitors, coupled enzyme, confirmatory (AID 375; call rule not given here;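 also: 0% = full reaction with vehicle and 100% = no enzyme background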); conditions: coupled enzyme assay; at 10 µM, stronger effect = higher value
Pantothenate synthetase (Mycobacterium tuberculosis (strain ATCC 25618 / H37Rv)), sequence (P9WIL5 whole entry, looked up): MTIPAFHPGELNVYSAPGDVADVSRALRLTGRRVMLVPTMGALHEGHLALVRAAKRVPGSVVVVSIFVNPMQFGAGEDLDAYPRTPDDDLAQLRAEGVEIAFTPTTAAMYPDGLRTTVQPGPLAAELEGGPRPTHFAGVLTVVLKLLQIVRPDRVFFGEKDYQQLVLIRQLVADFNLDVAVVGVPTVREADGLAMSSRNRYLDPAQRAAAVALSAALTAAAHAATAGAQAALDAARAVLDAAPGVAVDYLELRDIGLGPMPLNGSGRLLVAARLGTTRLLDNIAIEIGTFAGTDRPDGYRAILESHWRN

[8] = reducers of endogenous Her2 protein level, primary screen, SKBR3 breast tumor cells, AlphaScreen, ATP viability (AID 461;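 active = Her2 level under about 52% in both replicate screens, with viability over 70% of control, limit read from the data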;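 as to Her2 level: lower value means less Her2 protein in the cells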;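 as to viability: percent of carrier control wells set as 100% viability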); conditions: 18-24 h, measured here: SKBR3 viability, ATP luminescence, at 10 µM
[9] = target: Receptor tyrosine-protein kinase erbB-2 (Homo sapiens) (UniProt P04626); assay: as above; conditions: 18-24 h, at 10 µM, stronger effect = lower value
Receptor tyrosine-protein kinase erbB-2 (Homo sapiens), sequence (P04626 whole entry, looked up): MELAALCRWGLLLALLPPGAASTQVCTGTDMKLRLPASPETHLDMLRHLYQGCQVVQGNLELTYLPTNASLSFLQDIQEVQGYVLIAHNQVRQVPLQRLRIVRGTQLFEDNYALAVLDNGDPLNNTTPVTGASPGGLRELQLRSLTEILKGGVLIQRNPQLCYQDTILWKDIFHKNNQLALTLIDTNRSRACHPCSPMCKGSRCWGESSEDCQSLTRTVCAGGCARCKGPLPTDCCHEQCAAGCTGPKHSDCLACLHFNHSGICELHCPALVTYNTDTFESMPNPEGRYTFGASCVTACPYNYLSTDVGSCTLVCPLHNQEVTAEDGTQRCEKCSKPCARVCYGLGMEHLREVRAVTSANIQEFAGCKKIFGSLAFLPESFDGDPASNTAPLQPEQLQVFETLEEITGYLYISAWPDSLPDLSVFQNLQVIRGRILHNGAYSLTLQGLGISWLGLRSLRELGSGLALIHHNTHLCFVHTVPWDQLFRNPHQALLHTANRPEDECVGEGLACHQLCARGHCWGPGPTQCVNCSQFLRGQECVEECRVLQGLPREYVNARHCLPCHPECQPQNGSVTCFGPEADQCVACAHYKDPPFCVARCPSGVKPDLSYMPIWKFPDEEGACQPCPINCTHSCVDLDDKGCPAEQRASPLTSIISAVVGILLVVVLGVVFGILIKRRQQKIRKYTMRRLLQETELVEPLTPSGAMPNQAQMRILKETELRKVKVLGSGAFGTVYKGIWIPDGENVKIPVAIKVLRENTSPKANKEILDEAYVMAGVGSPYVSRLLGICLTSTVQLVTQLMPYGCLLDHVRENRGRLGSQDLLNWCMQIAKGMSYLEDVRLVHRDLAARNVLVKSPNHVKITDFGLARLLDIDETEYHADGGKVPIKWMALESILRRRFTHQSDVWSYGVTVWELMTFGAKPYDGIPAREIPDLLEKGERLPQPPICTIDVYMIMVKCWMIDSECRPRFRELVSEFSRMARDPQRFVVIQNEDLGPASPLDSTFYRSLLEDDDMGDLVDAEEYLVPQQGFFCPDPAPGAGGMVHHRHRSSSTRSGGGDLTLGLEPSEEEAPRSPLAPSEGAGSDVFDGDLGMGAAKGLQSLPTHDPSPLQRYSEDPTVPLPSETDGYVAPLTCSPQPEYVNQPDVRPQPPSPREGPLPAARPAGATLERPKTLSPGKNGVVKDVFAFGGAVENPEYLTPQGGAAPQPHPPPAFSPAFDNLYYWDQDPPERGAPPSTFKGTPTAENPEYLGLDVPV

[10] = SK-BR-3 cell growth inhibitors, pilot screen, 24 h, human (AID 572;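 active = viability at or below 10% of carrier control in both of two separate runs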;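 also: compound exposure lasted between 18 and 24 h rather than exactly 24 h; 100% = carrier-treated control wells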); conditions: SK-BR-3 viability, CellTiter-Glo luminescence, at 10 µM, stronger effect = lower value
[11] = growth inhibitors of H69AR lung tumor, primary screen, human, duplicate replicates (AID 580;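 active = viability at or under a set limit in both replicates, limit being median viability minus 3 SD, cut at about 48% in these data, passing the limit was not always enough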;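 also: 100% = mean luminescence of untreated wells and 0% = no signal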); conditions: H69AR lung tumor cells viability, ATP luminescence, 72 h; at 10 µM; stronger effect = lower value
[12] = reversal of MRP1-mediated doxorubicin resistance, pilot screen, H69AR cells, doxorubicin co-treatment (AID 601;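 active = viability loss from added drug above about 55%, and viability with drug at most 40%, in both replicates, limit read from the data, passing the limit was not always enough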); conditions: CellTiter-Glo, 72 h, at 10 µM; for differential viability (reversal): stronger effect = higher value
[13] = 384-well plate pilot, post-Golgi transport modulator project, inhibition of yeast transport mutant growth (AID 636; in the data active = inhibition above about 31%); conditions: absorbance 615 nm, about 18 h, stronger effect = higher value
[14] = growth suppression of yeast trafficking mutant, preliminary HTS, modulators of trafficking downstream of Golgi apparatus project, 1536-format plate, OD 615 nm (AID 637; in the data active = inhibition above about 30%); conditions: yeast transport mutant growth, absorbance 615 nm, 18 h; stronger effect = higher value
[15] = inhibitors of the yeast RAM network, pilot screen, dse1pr::URA3 reporter, 5-FOA selection (AID 869;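 active = inhibition over a set limit, the all-compound mean plus 3 SD, in both replicate runs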;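 also: 0% = DMSO wells with no growth and 100% = 10 µM 1-NA-PP1 with full growth; RAM network block rescues cells from 5-FOA so hits raise OD615 growth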); conditions: S. cerevisiae dse1pr::URA3 5-FOA growth, OD615, 2 d, at 10 µM, stronger effect = higher value
[16] = HUVEC growth inhibition – cell-based, human, primary screen (AID 575;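 active = viability at or below 30% in both replicate assays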;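 also: 100% = median of untreated cell wells with 0.1% DMSO on each plate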); conditions: HUVEC proliferation, CellTiter-Glo luminescence, 72 h; at 10 µM; stronger effect = lower value
[17] = H69AR cells + 2 uM doxorubicin, measured here: viability with 2 uM doxorubicin, stronger effect = lower value
[18] = H69AR cells, compound alone cytotoxicity

SMILES | growth inhibition [1] | growth inhibition [2] | viability increase [3] | viability [4] | viability [5] | RAM network inhibition [6] | inhibition [7] | viability [8] [%] | Her2 level [9] | viability [10] | viability [11] | differential viability (reversal) ([12]; H69AR cells + 2 uM doxorubicin) | viability [12, 17] [%] | viability [12, 18] [%] | inhibition [13] | inhibition [14] | inhibition [15] | viability [16]
Cc1cc(OC(=O)c2ccco2)c2c3c(c(=O)oc2c1)CCC3 | 2.81% (inactive) | -1.05% (inactive) | -1.26% (inactive) | 94.3% (inactive) | 85.2% (inactive) | 4.5% (inactive) | – | – | – | – | – | – | – | – | – | – | – | –
C[C@H]1CCCC(=O)CCC/C=C/c2cc(O)cc(O)c2C(=O)O1 | -12.9% (inactive) | -14.8% (inactive) | -6.31% (inactive) | 65.3% (inactive) | 66.5% (inactive) | 4.86% (inactive) | 0% (inactive) | 98.5 | 16% (active) | 98.5% (inactive) | 38.4% (active) | -57.4% (inactive) | 95.8 | 38.4 | -3.47% (inactive) | 1.15% (inactive) | 2.21% (inactive) | –
CN1CSC(=S)N(C)C1 | 51.5% (active) | 63.5% (active) | -7.69% (inactive) | 13.9% (active) | 19.6% (active) | -1.87% (inactive) | – | – | – | – | – | – | – | – | – | – | -0.745% (inactive) | –
Cn1c(O)c(C=NCCOc2ccc(Cl)cc2)c(=O)n(C)c1=O | 4% (inactive) | 0.245% (inactive) | 2.29% (inactive) | 93.2% (inactive) | 93.7% (inactive) | 4.1% (inactive) | – | – | – | – | – | – | – | – | – | – | 1.06% (inactive) | –
C[C@H]1CCC[C@@H](O)CCC/C=C/c2cc(O)cc(O)c2C(=O)O1 | -5.6% (inactive) | -3.65% (inactive) | -7.59% (inactive) | 46.9% (inactive) | 44.9% (inactive) | 1.97% (inactive) | – | – | – | – | – | – | – | – | – | – | 0.64% (inactive) | –
COc1ccc(C2SCC(=O)Nc3c2c(=O)[nH]n3C2CCCCCC2)cc1OC (stereo not drawn) | -18.6% (inactive) | -6.19% (inactive) | -4.42% (inactive) | 92.4% (inactive) | – | 1.3% (inactive) | 6% (inactive) | 124 | 89% (inactive) | 124% (inactive) | 91.3% (inactive) | 7.54% (inactive) | 83.8 | 91.3 | -5.6% (inactive) | 4.1% (inactive) | 0.915% (inactive) | 105% (inactive)
CC1(C)Cc2c(sc3c2C(=O)NC(c2cccnc2)N3)CO1 (stereo not drawn) | -16.3% (inactive) | 11.8% (inactive) | -2.97% (inactive) | 107% (inactive) | – | 5.15% (inactive) | 7% (inactive) | 113 | 83.5% (inactive) | 113% (inactive) | 98.5% (inactive) | 12.8% (inactive) | 85.7 | 98.5 | -3.47% (inactive) | 1.48% (inactive) | 1.58% (inactive) | 102% (inactive)
Cc1cccc(N2CCc3c2nc2ccccc2c3N)c1 | -1.63% (inactive) | -0.635% (inactive) | -6.21% (inactive) | 36.4% (inactive) | 44.5% (inactive) | 4.96% (inactive) | 0% (inactive) | 84.5 | 86% (inactive) | 84.5% (inactive) | – | -14.1% (inactive) | 63.9 | 49.8 | -2.53% (inactive) | 7.67% (inactive) | 3.02% (inactive) | –
C=CCOC(=O)COc1cc(C)cc2oc(=O)c3c(c12)CCC3 | -7.89% (inactive) | -2.46% (inactive) | -0.23% (inactive) | 90.7% (inactive) | 99.4% (inactive) | 6.89% (inactive) | 1% (inactive) | – | – | 81% (inactive) | 84.4% (inactive) | -2.28% (inactive) | 86.7 | 84.4 | -5.73% (inactive) | -0.73% (inactive) | 1.63% (inactive) | 97.2% (inactive)
CCCCNC(=O)c1c(N)n(CCCOC)c2nc3ccccc3nc12 | 1.92% (inactive) | -1.88% (inactive) | -6.16% (inactive) | 68.5% (inactive) | 67.8% (inactive) | -3.2% (inactive) | 0% (inactive) | 89 | 82% (inactive) | 89% (inactive) | – | -25.4% (inactive) | 79.4 | 54 | 1.1% (inactive) | 5.24% (inactive) | 0.37% (inactive) | 71.8% (inactive)
CCOc1ccc(C2SCC(=O)Nc3c2c(=O)[nH]n3C2CCCCCC2)cc1 (stereo not drawn) | -17.8% (inactive) | -3.29% (inactive) | -7.49% (inactive) | 97.7% (inactive) | – | 4% (inactive) | 0% (inactive) | 110 | 108% (inactive) | 110% (inactive) | – | 1.13% (inactive) | 57.2 | 58.3 | -5.2% (inactive) | -7.62% (inactive) | 2.26% (inactive) | 63.8% (inactive)
